PubChem BioAssay AID743060 (The Scripps Research Institute Molecular Screening Center, 2013)

test: inhibitors of T. brucei MetRS aminoacylation, late-stage follow-up, biochemical, radioactivity, round 1 (AID 743060); conditions: purified enzyme, radiolabel aminoacylation, scintillation, 2 h; at 10 µM; stronger effect = higher value

Row | SMILES | inhibition [%]
1 | COc1cccc(NC(=O)CSc2nnc3c(n2)[nH]c2ccc(C)cc23)c1 | 94.2
2 | COc1ccc(NC(=O)C2CC(=O)n3c(nc4ccccc43)N2)cc1 (stereo not given) | -13.4
3 | COc1ccccc1NS(=O)(=O)c1cccc(NC(=O)Nc2ccccc2)c1 | 95.1
4 | Clc1ccc(OCCSCc2nc3ccccc3[nH]2)cc1 | 44.8
5 | O=C(CSC1CC(=O)N(c2cccc(Cl)c2)C1=O)Nc1ccc(Br)cc1 (stereo not given) | 79.9
6 | O=C(Cn1cc(C(=O)C(=O)N2CCOCC2)c2ccccc21)Nc1cccc(C(F)(F)F)c1 | 100
7 | O=C(CC(=O)Nc1cccc(Cl)c1)NN=Cc1ccccc1 | 81.1
8 | O=C(NCc1nc2ccccc2[nH]1)C1=C[C@@H](C2CC2)C[C@@H](OCc2ccc(CO)cc2)O1 | 93.6
9 | Cc1cccc2[nH]c(C3CCCN(C(=O)c4cccc5cccnc45)C3)nc12 (stereo not given) | -4.34
10 | O=C(NCCc1nc2ccccc2[nH]1)c1ccc(Cl)c([N+](=O)[O-])c1 | 99.6
11 | O=C(Cn1cc(C(=O)C(=O)N2CCOCC2)c2ccccc21)NCc1ccccc1 | 16.7
12 | Cc1cccc2[nH]c(CCN(C)C(=O)c3cccc(C4CCNC4)c3)nc12 (stereo not given) | -14.3
13 | O=C(NCc1nc2ccccc2[nH]1)C1=C[C@@H](c2ccc3c(c2)OCO3)C[C@@H](OCCCCO)O1 | 93.7
14 | O=C(Cn1cc(C(=O)c2ccco2)c2ccccc21)Nc1cccc(C(F)(F)F)c1 | 89
15 | O=C(NCc1nc2ccccc2[nH]1)C1=C[C@@H](c2ccc(Br)cc2)C[C@@H](OCc2ccc(CO)cc2)O1 | 97.6
16 | CC1Cc2ccccc2N1C(=O)Cn1cc(C(=O)C(=O)N2CCOCC2)c2ccccc21 (stereo not given) | -14.7
17 | O=C(Cn1cc(C(=O)C(=O)N2CCOCC2)c2ccccc21)NCC1CCCO1 (stereo not given) | 1.28
18 | CC(=O)c1cn(CC(=O)Nc2cccc(C(F)(F)F)c2)c2ccccc12 | 39.3

Row | SMILES | inhibition [%]
19 | O=C(Cn1cc(C(=O)COc2ccccc2)c2ccccc21)Nc1cccc(C(F)(F)F)c1 | -11.8
20 | O=C(NCc1nc2ccccc2[nH]1)C1=C[C@H](c2csc3ccccc23)C[C@H](OCCCCO)O1 | 97.8
21 | CCCCCCCCCC1NC(C(=O)O)Cc2c1[nH]c1ccccc21 (stereo not given) | 93.2
22 | CCO[C@H]1OC(C(=O)NCc2nc3ccccc3[nH]2)=C[C@@H](c2ccc(Br)cc2)[C@@H]1CCCO | 81.6
23 | C[C@H](O)[C@@H]1C(=O)N2CCc3c([nH]c4ccccc34)[C@@H]2C[C@@H]1N(C)Cc1ccc2c(c1)OCO2 | 80.4
24 | O=C(NCCc1nc2ccccc2[nH]1)c1ccc(Cl)cc1 | 74.2
25 | CCN(CC)C(=O)C(=O)c1cn(CC(=O)N2CCCc3ccccc32)c2ccccc12 | -17.2
26 | O=C(Cn1cc(C(=O)C2CC2)c2ccccc21)Nc1cccc(C(F)(F)F)c1 | 31.3
27 | COc1ccc(CCN(C(=O)c2cccc(F)c2)C2CC(=O)N(c3ccc(Br)cc3)C2=O)cc1 (stereo not given) | -7.62
28 | COc1ccccc1NC(=O)CSc1nnc2c(n1)[nH]c1ccc(C)cc12 | 14.5
29 | CCC(=O)c1cn(CC(=O)Nc2cccc(C(F)(F)F)c2)c2ccccc12 | 4.46
30 | CCc1ccc2c(c1)c1nnc(SCC(=O)Nc3ccc4c(c3)OCO4)nc1n2C | -8.11
31 | CCN(CC)C(=O)C(=O)c1cn(CC(=O)N(CC)c2ccccc2)c2ccccc12 | -7.96
32 | O=C(NCc1nc2ccccc2[nH]1)C1=C[C@@H](c2ccc(Br)cc2)C[C@@H](OCCCCO)O1 | 99.9
33 | CCN(CC)C(=O)C(=O)c1cn(CC(=O)Nc2cccc(OC)c2)c2ccccc12 | 86.4
34 | Cn1c(CCNC(=O)c2ccc(Cl)cc2)nc2ccccc21 | 3.39
35 | O=C(CN1CCSC1=NCc1ccccc1)c1ccc(Cl)c(Cl)c1 | 28
